Pf growth 96h: Primary qHTS for delayed death inhibitors of the malarial parasite plastid, 96 hour incubation | 6.9% of 320,000 active | P. falciparum luciferase reporter growth, 96 h | Potency, µM (top dose mostly 28.7 µM), for the others: top-dose activity change, negative = inhibition, usual class: inhibitors; also: potency is read from the fitted curve at half-maximal effect; % is scaled to controls: 0 for no effect and ±100 for the full control effect
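Luminescence readout: decreased luciferase signal marks inhibited growth of reporter-expressing P. falciparum in infected red cells (2% hematocrit, 0.05% parasitemia final), exposed to compound two generations (96 h, 37 C, 5% CO2).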
Shiga inhibitor: A qHTS for Small Molecule Inhibitors of Shiga Toxin; Vero cells, Shiga toxin protein synthesis inhibition reporter; inhibition, % at 38.7 µM; 9.2% of 290,000 active; AID 2315, 2010; in the data active = inhibition mostly above about 28%, no sharp cut-off; inactive = mostly below about 43%; also: 0% is about no effect
CHX counter: Cycloheximide Counterscreen for Small Molecule Inhibitors of Shiga Toxin. cell reporter, cycloheximide protein synthesis inhibition counterscreen. max response, %. 12% of 300,000 active; in the data active = max response mostly above about 13%, no sharp cut-off; inactive = mostly below about 14%; also: read at 38.3 µM for the half of the compounds with a filed dose; 0% is about no effect
LmPK inhibitor: qHTS Assay for Inhibitors of Leishmania Mexicana Pyruvate Kinase (LmPK); Q27686; purified LmPK, Kinase-Glo ATP luminescence, 1 h; Potency, µM (series often up to 57.5 µM), inactives show at the top dose activity change, negative = inhibition, actives largely listed as inhibitors; 0.37% of 290,000 active; AID 1721, 2009; also: potency is read from the fitted curve at half-maximal effect; % is scaled to controls: 0 for no effect and ±100 for the full control effect
Target sequence (Q27686 whole entry, looked up): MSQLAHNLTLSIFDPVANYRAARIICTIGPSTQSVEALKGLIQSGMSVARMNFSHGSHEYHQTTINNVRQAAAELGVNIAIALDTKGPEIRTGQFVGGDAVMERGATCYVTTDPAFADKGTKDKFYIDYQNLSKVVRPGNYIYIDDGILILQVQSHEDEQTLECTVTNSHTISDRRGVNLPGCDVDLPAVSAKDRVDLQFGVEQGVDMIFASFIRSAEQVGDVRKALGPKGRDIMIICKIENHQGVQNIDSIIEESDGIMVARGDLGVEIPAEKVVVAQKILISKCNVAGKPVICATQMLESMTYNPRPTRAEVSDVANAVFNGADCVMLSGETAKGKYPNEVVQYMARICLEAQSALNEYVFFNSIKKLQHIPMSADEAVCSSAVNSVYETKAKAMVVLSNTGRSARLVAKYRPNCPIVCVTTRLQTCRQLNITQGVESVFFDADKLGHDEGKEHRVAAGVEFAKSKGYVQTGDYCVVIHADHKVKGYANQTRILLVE
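Purified LmPK (0.1 nM) with 0.5 mM PEP and 0.1 mM ADP in imidazole buffer pH 7.2 with MgCl2/KCl, 1 h at room temperature. ATP formed was read by luciferase luminescence and normalized to no-enzyme and uninhibited controls.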
Pf growth 48h: Primary qHTS for delayed death inhibitors of the malarial parasite plastid, 48 hour incubation. P. falciparum luciferase growth in erythrocytes, 48 h. Potency, µM (highest dose often 28.7 µM), for the others: top-dose activity change, negative = inhibition, hits mostly inhibitors. 5.9% of 310,000 active; also: potency is read from the fitted curve at half-maximal effect; % is scaled to controls: 0 for no effect and ±100 for the full control effect
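Growth was read as firefly luciferase luminescence after a 48 h, 37 C, 5% CO2 exposure of compounds to reporter-bearing P. falciparum cultures (0.1% parasitemia, 2% hematocrit final) in Albumax-supplemented RPMI 1640.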
Starred values were filed as active, the others as inactive; [ ] = another dose, or the depositor's remark. Hits are enriched below; roughly 22% of the tested compounds scored in any of these assays. Unless noted, calls follow the shape of the dose curve; as a rule, active = well fitted inhibition curve with a large enough effect; inconclusive = small, poorly fitted or top-dose-only effect, or another doubt; inactive = no such curve, though single readings can be large or run the other way.

Results for O=C(c1cccc(F)c1)N1CCCC(C(=O)N2CCCCC2)C1 (centres undefined) ?
Pf growth 96h: inconclusive; Shiga inhibitor: -13; CHX counter: -3; LmPK inhibitor: 5%; Pf growth 48h: -24%

How did COc1ccc(-c2cc(C(F)F)n3ncc(C(=O)Nc4ccc(C(=O)N5CCOCC5)cc4)c3n2)cc1 do in these assays?
Pf growth 96h: 44%; Shiga inhibitor: 1; CHX counter: -3; LmPK inhibitor: 2%; Pf growth 48h: inconclusive

How did COc1cccc(CCc2nnc(N)s2)c1 do in these assays?
Pf growth 96h: -3%; CHX counter: -4; LmPK inhibitor: 5%; Pf growth 48h: 59%

How did COc1cccc(CNC(=O)C2Cc3ccccc3CN2C(C)=O)c1 (centres undefined) do in these assays?
Pf growth 96h: -14%; Shiga inhibitor: 5; CHX counter: -5; LmPK inhibitor: -1%; Pf growth 48h: -20%

How did COc1ccc(C(=O)/C=C/Nc2ccc(S(=O)(=O)Nc3ncccn3)cc2)cc1 do in these assays?
Pf growth 96h: 50%; Shiga inhibitor: 38; CHX counter: 20*; LmPK inhibitor: 2%; Pf growth 48h: 4%

Results for COc1cccc(-n2c(SCC(=O)O)nnc2-c2cccnc2)c1 ?
Pf growth 96h: inconclusive; Shiga inhibitor: -5; CHX counter: -1; LmPK inhibitor: -2%; Pf growth 48h: 16%

What do the screens show for `O=C(Nc1ccc([N+](=O)[O-])cc1)c1cccc(S(=O)(=O)Nc2cccnc2)c1`?
Pf growth 96h: inconclusive; Shiga inhibitor: 2; CHX counter: -5; LmPK inhibitor: -3%; Pf growth 48h: 21%

What do the screens show for `CCN(CC)c1ccc(/C=N\NC(=O)c2cccc3cc[nH]c23)cc1`?
Pf growth 96h: -29%; Shiga inhibitor: 43*; CHX counter: 32*; LmPK inhibitor: 0%; Pf growth 48h: 3%

Results for CCOC(=O)c1ccc(NC(=O)CN2CCN(C(=O)c3ccco3)CC2)cc1 ?
Pf growth 96h: -3%; Shiga inhibitor: -13; CHX counter: -4; LmPK inhibitor: -1%; Pf growth 48h: 9.3µM*

What do the screens show for `CC(C)Cc1nnc(NC(=O)c2cc([N+](=O)[O-])ccc2N2CCOCC2)s1`?
Pf growth 96h: 98%; Shiga inhibitor: 21; CHX counter: 19*; LmPK inhibitor: -1%; Pf growth 48h: 22%

How did COC(=O)c1cc2occc2n1CC(=O)Nc1ccc(OC)c(OC)c1OC do in these assays?
Pf growth 96h: 135%; Shiga inhibitor: 2; CHX counter: -3; LmPK inhibitor: 6%

Results for COC(=O)C1=C(C(=O)OC)[C@@H]2N(Cc3ccccc3)c3ccccc3[C@@]23C[C@@H](C(=O)OC)N(S(=O)(=O)c2ccc4c(c2)OCCN4C)C3=N1 ?
LmPK inhibitor: -8%[11.5 µM]

What do the screens show for `CCOc1ccc(S(=O)(=O)N2CCC(C(=O)N3CCN(c4ccccc4)CC3)CC2)cc1`?
Pf growth 96h: 12%; Shiga inhibitor: -3; CHX counter: 23; LmPK inhibitor: -12%; Pf growth 48h: inconclusive

Results for CC(C)(C)Nc1nc(SCC(=O)Nc2ccccc2)nc(N2CCOCC2)n1 ?
Pf growth 96h: inconclusive; Shiga inhibitor: 54; CHX counter: 7; LmPK inhibitor: 12%; Pf growth 48h: 9.3µM*

Results for O=[N+]([O-])c1nn(-c2ccc3c(c2)OCCO3)n(O)c1=NC1CCCCCC1 ?
Pf growth 96h: 5%; Shiga inhibitor: 84*; CHX counter: 32*; LmPK inhibitor: 3%

What do the screens show for `Cc1cc(OCc2cc(C(=O)N(C)C3CCOCC3)no2)cc(C)c1Cl`?
Pf growth 96h: -13%; Shiga inhibitor: 126*; CHX counter: 86*; LmPK inhibitor: -4%; Pf growth 48h: -9%

How did Cc1cccc(-n2c(=S)[nH]c3sc4c(c3c2=O)CCc2ccccc2-4)c1 do in these assays?
Pf growth 96h: -12%; Shiga inhibitor: 2; CHX counter: -4; LmPK inhibitor: 1%; Pf growth 48h: 4%

Results for COc1ccc(/C=C/c2c(-c3ccc(OC)cc3)oc3cccnc23)cc1 ?
Pf growth 96h: 29%; Shiga inhibitor: 31*; CHX counter: 16*; LmPK inhibitor: 0%; Pf growth 48h: inconclusive

Results for CCn1c(SCC#N)nc2c(c1=O)C1(CCCC1)Cc1ccccc1-2 ?
Pf growth 96h: -28%; Shiga inhibitor: -20; CHX counter: -1; LmPK inhibitor: 4%; Pf growth 48h: -25%

Results for O=C(c1cc(-c2ccccc2)on1)N1CCCCCC1 ?
Pf growth 96h: 23%; Shiga inhibitor: 71*; CHX counter: 29*; LmPK inhibitor: 2%; Pf growth 48h: 147%

How did c1ccc(-c2csc(N3CCSCC3)n2)cc1 do in these assays?
Pf growth 96h: inconclusive; Shiga inhibitor: 90*; CHX counter: 44*; LmPK inhibitor: -1%; Pf growth 48h: 196%

Results for Cc1nn(CC(C)C)c2sc(C(=O)NC3CC(C)(C)NC(C)(C)C3)cc12 ?
Pf growth 96h: -21%; Shiga inhibitor: -6; CHX counter: -3; LmPK inhibitor: 6%; Pf growth 48h: -23%

Results for Cc1ccc(-n2cnnn2)cc1Cl ?
Pf growth 96h: inconclusive; Shiga inhibitor: -14; CHX counter: -1; LmPK inhibitor: 2%; Pf growth 48h: 5%

Results for COc1cc(OC)c(C(=O)NCCCn2ccnc2)cc1OC ?
Pf growth 96h: 16%; Shiga inhibitor: -17; CHX counter: -1; LmPK inhibitor: -4%; Pf growth 48h: 8%

What do the screens show for `COc1ccc(S(=O)(=O)N2CCOCC2)cc1NC(=O)Cc1coc2cc(C)c(C)cc12`?
Pf growth 96h: inconclusive; Shiga inhibitor: 3; CHX counter: -2; LmPK inhibitor: 1%; Pf growth 48h: inconclusive

What do the screens show for `CC1(C)OC(=O)C(=NNc2ccc(O)cc2)C(=O)O1`?
Pf growth 96h: 47%; Shiga inhibitor: 42; CHX counter: 13*; LmPK inhibitor: 2%; Pf growth 48h: 59%

What do the screens show for `COc1ccc(CN2CCN(C(c3ccc(F)cc3)c3ccc(F)cc3)CC2)c(OC)c1OC`?
Pf growth 96h: 6.7µM*; Pf growth 48h: 9.5µM*

How did C/C(=N\Nc1nc2ccccc2[nH]1)c1ccccn1 do in these assays?
Pf growth 96h: inconclusive; Shiga inhibitor: 107*; CHX counter: 28*; LmPK inhibitor: -12%; Pf growth 48h: 2.9µM*

Results for O=C(CNS(=O)(=O)c1ccccc1F)NNC(=O)c1ccc(Br)cc1 ?
Pf growth 96h: 21%; Pf growth 48h: 4%

Results for O=C(c1cc2nc(-c3ccccc3)cc(C(F)(F)F)n2n1)N1CCN2CCCC2C1 (centres undefined) ?
Pf growth 96h: inconclusive; Shiga inhibitor: 27; CHX counter: -2; LmPK inhibitor: -7%; Pf growth 48h: inconclusive

Assay outcomes: PubChem BioAssay, National Center for Advancing Translational Sciences (NCATS)
